Values without a mark were called inactive.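 How the source made its calls: active = AUC reduced over 20% with Padj below 0.05 in at least 2 of 3 replicates; inactive = otherwise.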
Experiments:
Experiment in all cases: growth AUC relative to DMSO control (median of replicates) (fraction); higher = more growth (less inhibition), active = hit call of the paper
Conditions in all cases: 20 µM; 24 h
[1] = test system: Akkermansia muciniphila
Outline: (§1)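 Hourly OD600 readings over 24 h tracked anaerobic gut bacterial monocultures grown at 37 °C in mGAM from OD600 0.05 with 20 µM compound (1% DMSO). After the minimum OD was set to 0, area under the growth curve was normalised to the plate median of solvent-only wells, or to row and column medians on the industrial chemical plate. Values are medians of three biological replicates grown on separate days.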

[2] = test system: Bacteroides caccae
Outline: as §1

[3] = test system: Bacteroides clarus
Outline: as §1

[4] = test system: Bacteroides dorei
Outline: as §1

[5] = test system: Bacteroides stercoris
Outline: as §1

[6] = test system: Bacteroides thetaiotaomicron
Outline: as §1

[7] = test system: Bacteroides uniformis
Outline: as §1

[8] = test system: Bifidobacterium longum subsp. longum
Outline: as §1

[9] = test system: Clostridium difficile
Outline: as §1

[10] = test system: Collinsella aerofaciens
Outline: as §1

[11] = test system: Coprococcus comes
Outline: as §1

[12] = test system: Escherichia coli ED1a
Outline: as §1

[13] = test system: Escherichia coli IAI1
Outline: as §1

[14] = test system: Eubacterium rectale
Outline: as §1

[15] = test system: Fusobacterium nucleatum subsp. animalis
Outline: as §1

[16] = test system: Lactobacillus gasseri
Outline: as §1

[17] = test system: Lactobacillus paracasei
Outline: as §1

[18] = test system: Odoribacter splanchnicus
Outline: as §1

[19] = test system: Parabacteroides distasonis
Outline: as §1

[20] = test system: Parabacteroides merdae
Outline: as §1

Structure (SMILES)	growth AUC [1]	growth AUC [2]	growth AUC [3]	growth AUC [4]	growth AUC [5]	growth AUC [6]	growth AUC [7]	growth AUC [8]	growth AUC [9]	growth AUC [10]	growth AUC [11]	growth AUC [12]	growth AUC [13]	growth AUC [14]	growth AUC [15]	growth AUC [16]	growth AUC [17]	growth AUC [18]	growth AUC [19]	growth AUC [20]
N#CC(=NOCC1OCCO1)c1ccccc1	1.03	0.834	0.992	0.963	1.06	0.981	0.96	1.06	1.02	0.936	1.01	0.971	0.982	1.06	0.99	0.962	1.01	1.11	0.981	0.931
CCCOC(=O)c1ccc(C(=O)OCCC)nc1	1.06	1.01	0.99	1.04	0.94	1.02	0.99	1.05	0.99	0.967	1.05	1	1	1.03	0.944	0.966	0.861	1.07	1	0.986
CCOC(=O)/C(Cl)=C/c1cc(N2C(=O)C3=C(CCCC3)C2=O)ccc1Cl	0.947	0.97	0.934	0.99	0.834	0.924	0.937	0.912	1.03	1.03	0.97	1	1.02	0.951	0.954	1.1	0.473	1.1	0.971	0.948
N#Cc1ccc(CC(=NNC(=O)Nc2ccc(OC(F)(F)F)cc2)c2cccc(C(F)(F)F)c2)cc1 (mixture of isomers)	1	1.03	1.02	1.03	0.988	1.02	1.02	0.999	1.01	1.03	0.991	0.986	1.02	0.963	1.12	1.15	0.959	1.02	0.999	0.936
c1ccc2cc3ccccc3cc2c1	0.776 (active)	0.972	1	1	1.01	0.987	0.999	0.81	0.997	0.961	0.927	0.987	0.967	1.27	1.01	0.914	0.923	0.999	0.758	0.958
CN(C)c1ccc(N=NS(=O)(=O)[O-])cc1.[Na+]	1.03	1.02	1.01	0.957	1.06	0.955	0.98	0.978	1.03	1.02	1.03	1.02	1.03	0.973	1.01	0.967	1.02	1.03	1.04	0.996
CC(C)COC(=O)COc1cc(Cl)c(Cl)cc1Cl	0.952	0.864	0.993	0.971	1.15	0.978	1.01	1.03	1	0.91	1	1.01	0.998	1.02	1.01	0.91	1.08	0.969	0.971	0.946
CCNc1nc(Cl)nc(N(CC)CC)n1	1.06	0.995	1.01	0.986	1.01	0.977	0.951	1.02	1.02	1.03	1.02	1.02	0.971	1.04	1.11	0.925	0.997	1.04	1.07	1
N#Cc1ccccc1NC(=O)c1snc(Cl)c1Cl	1.07	0.956	0.982	1.01	1.15	1	0.974	0.9	0.944	1.05	0.967	0.993	0.995	1.04	1.09	1	1.01	1.01	1	1.02
COC(=O)CCCOc1ccc(Cl)cc1Cl	1.01	0.964	1.02	0.922	0.997	1.01	0.945	1.04	0.973	0.987	0.968	0.983	0.958	1.1	0.966	0.916	0.916	0.925	0.791	0.97
Nc1nc2ccccc2[nH]1	1.06	0.96	1.01	0.911	1.01	1.02	0.94	1.03	0.973	0.943	0.971	0.976	0.986	1.08	0.932	0.883	0.969	0.942	0.615	0.933
CC(C)OC(=O)c1cc(C(=O)OC(C)C)cc([N+](=O)[O-])c1	0.939	0.977	0.987	0.974	0.933	0.933	0.924	0.932	0.992	0.947	0.97	0.998	0.988	0.972	0.98	0.968	0.964	1.06	0.963	0.921
S=C([S-])NCCNC(=S)[S-].[Mn+2]	0.999	1.01	1.13	0.979	1.1	1.03	0.991	0.996	0.977	1	0.998	1.03	1.03	1.02	1.04	0.994	1.16	1.06	1.02	1.03
CCC/C(=N\OCC)C1=C(O)CC(C2CCCSC2)CC1=O (stereo not given)	1.22	0.946	1.01	0.936	0.999	1.04	0.974	1.04	1.01	0.993	1.03	0.988	1.01	1.14	1.03	0.907	0.986	1.01	0.81	1.04
O=C(O)c1cccc2nnsc12	0.935	0.996	0.998	0.964	0.963	1.01	1.01	1.03	0.99	0.977	0.996	0.989	0.991	1.01	0.982	0.936	0.909	1.03	0.999	0.998
CCc1cccc(C)c1N(C(=O)C(=O)O)C(C)COC (stereo not given)	0.949	1.03	0.97	1.02	1.1	1.03	1.03	1.03	1.03	1.04	1.02	0.992	0.987	0.979	1.01	0.977	0.852	1.04	1.02	1.01
O.O=C(Nc1ccc([N+](=O)[O-])cc1Cl)c1cc(Cl)ccc1O	0.828	0.0261 (active)	0.00802 (active)	0.0256 (active)	0.00906 (active)	0.00758 (active)	0.0308 (active)	0.0965 (active)	0.328 (active)	0.865	0.884	1	0.973	0.952	0.741	0.15 (active)	0.3 (active)	0.039 (active)	0.0373 (active)	0.0254 (active)

Structure (SMILES)	growth AUC [1]	growth AUC [2]	growth AUC [3]	growth AUC [4]	growth AUC [5]	growth AUC [6]	growth AUC [7]	growth AUC [8]	growth AUC [9]	growth AUC [10]	growth AUC [11]	growth AUC [12]	growth AUC [13]	growth AUC [14]	growth AUC [15]	growth AUC [16]	growth AUC [17]	growth AUC [18]	growth AUC [19]	growth AUC [20]
COc1c(I)cc(C#N)cc1I	0.86	0.837	0.932	1.02	1.13	0.932	0.882	1.02	0.943	0.883	0.973	1	0.975	1	0.981	0.895	0.911	1.03	0.966	0.944
Oc1ccc2ccccc2c1N=Nc1ccccc1	1	0.973	1.01	0.977	0.972	1	1	0.942	0.991	0.917	0.858	1.01	1.01	0.983	1	0.973	0.733 (active)	1.04	0.905	1.05
Cl.NCCO/C=C/[C@H](N)C(=O)O	1.02	0.952	1.08	1.03	1.16	1	1.01	1.05	1.02	1.03	0.947	1.03	1.02	1.08	0.981	0.853	1.02	0.8	0.828	1.01
S=C([S-])NCCNC(=S)[S-].S=C([S-])NCCNC(=S)[S-].[Mn+2].[Zn+2]	0.974	1.02	1.1	1.06	1.06	0.975	1.07	1.03	0.994	1.03	0.99	0.996	1.03	1.22	1.06	1.03	1.08	0.967	1.01	1.01
C=O	0.996	1.01	0.982	1.02	1.03	0.972	0.988	0.984	0.968	1.04	0.998	1.03	0.999	0.921	1	1.04	1.06	1.03	1.03	1.03
CC(C)(C)Nc1nc(N)nc(Cl)n1	1.06	0.991	0.997	0.993	0.991	0.979	0.962	0.982	0.997	0.998	0.999	1.03	0.998	0.979	1	0.974	0.987	0.995	1.02	0.97
Cc1cc(C)cc(OCC(C)Nc2nc(N)nc(C(C)(C)F)n2)c1 (stereo not given)	1.07	0.889	0.889	0.978	0.746	0.912	0.962	1.03	0.983	0.929	0.958	0.948	0.956	1.05	0.813	0.974	0.993	0.992	0.835	0.87
COC(=O)c1c(Cl)ccc(Cl)c1OC	1.02	1	1.01	1.04	0.942	1.02	1	1.04	1.04	1.04	1.04	1.04	1.03	0.969	0.968	0.979	0.921	1.04	1.05	1.01
c1ccc(CNc2ncnc3nc[nH]c23)cc1	1.07	1.02	0.992	0.983	0.995	1.03	1.06	0.975	0.932	1	1.06	0.989	1.01	1.16	0.943	0.956	1.03	1.03	1.05	1.02
Cc1c(Br)c2ccc(F)cc2n1S(=O)(=O)c1ncn(S(=O)(=O)N(C)C)n1	0.998	1.05	1	1.01	0.997	1	0.993	1.05	1.07	1.07	1.03	0.999	1.11	0.989	1.08	1.04	0.981	0.957	0.861	0.949
O=[N+]([O-])c1ccc2c(c1)Cc1ccccc1-2	0.896	0.995	1.01	0.991	0.981	0.985	1	1.06	0.992	1	0.98	0.984	0.989	1.07	0.897	1.03	0.998	0.982	1.1	0.992
CC(C)c1ccccc1	0.937	1.02	1.01	1.02	1.02	0.999	0.999	0.947	1.02	1.02	0.983	0.987	0.999	0.968	0.92	1.17	0.996	0.999	1.04	1.02
C=CCc1ccc(OC)c(OC)c1	1.02	1.04	0.998	1.06	1.01	1.03	1.04	1.11	0.984	1.03	1.01	0.994	1.04	1	1.06	1.03	1	0.694 (active)	1.3	1.04
CO/N=C(/C(=O)O)c1ccccc1CO/N=C(\C)c1cccc(C(F)(F)F)c1	1	0.913	0.954	0.981	1.15	0.795	0.889	0.927	0.974	0.936	0.977	0.986	0.979	1.07	1.04	0.948	1.02	0.775	0.985	0.99
N[C@@H](Cc1cc(I)c(Oc2cc(I)c(O)c(I)c2)c(I)c1)C(=O)O	1.1	0.944	0.96	1.04	0.838	0.908	1.01	0.93	0.945	0.923	0.906	0.959	0.941	1.04	0.838	0.87	0.886	0.957	0.921	0.949
CC1(C)C(C(=O)OC(C#N)c2cccc(Oc3ccccc3)c2)C1C(Br)C(Br)(Br)Br (stereo not given)	0.951	0.934	1.04	0.995	1.2	1	0.943	1.03	1.03	0.939	0.99	1.02	1.01	0.996	1.05	1.04	1.12	1.06	0.998	1

From the supplement of paper PMC12669032
